3T3 cytotox: NIH 3T3 cell cytotoxicity; NIH 3T3 viability, CellTiter-Glo ATP luminescence, 48-72 h; Potency, µM (doses to about 96.7 µM), actives largely listed as inhibitors; hit rate 4.3% among 94,000; AID 1345082; further: nearly all actives have a fitted effect of over 55% in size
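Cytotoxicity was measured by CellTiter-Glo ATP luminescence after 48 or 72 h compound exposure at 37 °C. Mouse NIH 3T3 fibroblasts were seeded at 400 cells/well and dosed by 23 nL pin transfer.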
NPR1 antag: blocks ANP-stimulated signaling of human Npr1 receptor. P16066. HEK293 hNpr1 GloSensor cGMP, ANP-stimulated luminescence. Potency, µM (doses to about 46.3 µM), usual class: inhibitors. hit rate 1.6% among 76,000. AID 1347048; calls by dose curve; further: nearly all actives have a fitted effect of over 60% in size
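Compound pre-incubated 30 min at room temperature on GloSensor-loaded HEK293 cells stably carrying hNpr1 and the pGS-40F cGMP biosensor. Stimulation uses hNppA at 0.1 nM final; luminescence is taken at baseline and 20 min post-agonist.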
HEK293 tox: kills HEK 293 cells; hit rate 6.6% among 94,000; HEK 293 viability, ATP luminescence (CellTiter-Glo), 48-72 h; Potency, µM (titrated, usually from 115 µM), hits mostly inhibitors; AID 1345083; further: nearly all actives have a fitted effect of over 60% in size
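250 HEK 293 cells/well; compound by pintool; incubated 48 or 72 hr at 37 degree Celsius; CellTiter-Glo added, 10 min RT, luminescence imaged.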
Luciferase inh: Photinus pyralis luciferase inhibition | hit rate 2.5% among 76,000 | P08659 | Potency, µM (doses to about 115 µM), hits mostly inhibitors | purified P. pyralis luciferase, luminescence, biochemical; further: nearly all actives have a fitted effect of over 65% in size
Target sequence (P08659 whole entry, looked up): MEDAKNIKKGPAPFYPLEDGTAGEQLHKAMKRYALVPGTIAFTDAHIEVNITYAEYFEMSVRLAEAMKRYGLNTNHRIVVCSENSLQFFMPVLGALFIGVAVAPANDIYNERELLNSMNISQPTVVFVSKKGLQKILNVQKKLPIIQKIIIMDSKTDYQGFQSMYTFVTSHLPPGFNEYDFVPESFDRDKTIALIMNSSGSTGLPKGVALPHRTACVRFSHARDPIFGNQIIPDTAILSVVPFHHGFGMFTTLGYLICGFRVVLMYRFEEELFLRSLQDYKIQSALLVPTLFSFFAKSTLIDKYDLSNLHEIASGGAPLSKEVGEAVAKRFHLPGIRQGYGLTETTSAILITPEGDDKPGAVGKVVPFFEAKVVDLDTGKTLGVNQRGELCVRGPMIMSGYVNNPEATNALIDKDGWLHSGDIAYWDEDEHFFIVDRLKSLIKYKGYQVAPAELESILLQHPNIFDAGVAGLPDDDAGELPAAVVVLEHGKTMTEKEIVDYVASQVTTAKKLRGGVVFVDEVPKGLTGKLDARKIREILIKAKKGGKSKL
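Luminescence read by CCD imaging after purified firefly luciferase (10nM final) was added to substrate buffer holding 10uM D-luciferin and 10uM ATP, pH 7.5, pre-dosed with compound.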
Numbers stand for hits; . = inactive; ? = inconclusive; / = not tested or not shown. Compounds with a hit are over-represented: about 11% of the library has one in this group of screens. Unless noted, the call rests on the fitted dose curve; in most records, active means well fitted curve in the direction sought with a large enough effect; inconclusive means small, poorly fitted or top-dose-only effect, or another doubt; inactive means no such curve, though single readings can be large; an effect the other way counts as inactive or inconclusive.

SMILES | 3T3 cytotox | NPR1 antag | HEK293 tox | Luciferase inh
CCc1noc(-c2cccn3c(CNC(=O)c4ccccc4)nnc23)n1 | . | . | . | .
COc1cccc(CN2Cc3cc(NC(=O)c4cc(OC)cc(OC)c4)ccc3OCC2=O)c1 | ? | . | ? | .
Cc1ccc(-n2c(C3CCN(C(=O)Cc4cccc(F)c4)CC3)n[nH]c2=O)cc1 | 10µM | . | . | .
COc1ccc(-c2cc(-c3ccncc3)c3cncn3c2)cn1 | ? | . | ? | .
COc1cccc(N2C(=O)NC(=NC3CCCCC3)C23CCN(C(=O)c2ccc(C(F)(F)F)cc2)CC3)c1 | . | / | . | /
CC(=O)c1ccc(NC(=O)Cn2c(-c3ccc(F)cc3)nc(C)cc2=O)cc1 | ? | . | ? | .
O=C1CCN(C(=O)COc2ccc(F)cc2)CCCC(c2nc(-c3ccccc3)no2)CCN1 (stereo unspecified) | ? | . | ? | .
CCN1c2cc(C(=O)Nc3ccccc3C)ccc2C(=O)N2CCCCCC21 (stereo unspecified) | . | . | ? | .
COc1ccc(Nc2ccnc(N3CCC(NC(=O)c4ccccc4)CC3)n2)cc1 | ? | / | 35µM | /
O=C(NC1CC1)c1ccccc1OC1CN(Cc2ccc(F)c(F)c2)C1 | ? | . | ? | .
O=C(CC1CCCC1)N1CCC(N2CC(OCC3CC3)C23CCOCC3)CC1 (stereo unspecified) | . | . | . | .
COc1ccc(-c2ccnc(-c3nnc(C)n3CCN(C)C)c2)cc1OC | 25.1µM | . | . | .
Cn1ccnc1C(=O)N1CCC(N2C(=O)C3(CCCC3)C2c2ccccc2)CC1 (stereo unspecified) | ? | . | . | .
Cc1ccc(-c2ccccc2CN)c(C)c1 | 100µM | / | 112µM | /
COCCCNC(=O)C1CCCCc2nnc(-c3ccccc3)n21 (stereo unspecified) | . | / | . | /
CN(Cc1nc(-c2ccccc2)no1)CC1(O)CNCCOC1 (stereo unspecified) | . | . | . | .
Cn1ccc(C(=O)N2CCC3(CC2)OC(=O)N(Cc2ccccc2)C3(C)c2ccccc2)n1 (stereo unspecified) | 35µM | . | . | .
O=C1CCCN1CCN1CCOc2c(O)cc(-c3csc4ccccc34)cc2C1 | ? | . | 45µM | .
O=C(C[C@H]1NC(=O)c2ccccc2NC1=O)Nc1nc(-c2cccnc2)cs1 | ? | . | 45µM | .
O=C(NC1CC1)C1CCCN(Cc2cccc(-c3ccc(F)cc3F)c2)C1 (stereo unspecified) | ? | / | 40µM | /
O=C1CC(c2ccccc2)N(C(=O)CC2CCCC2)CCCCCCN1 (stereo unspecified) | . | . | ? | .
COCc1nc(-c2ccc(OC3CN(C(=O)NCc4ccccc4)C3)cc2)no1 | . | ? | ? | .
COc1ccc(C)cc1NC(=O)N1CCCC1c1nncn1C1CCCC1 (stereo unspecified) | 31.6µM | . | . | .
O=C1NCc2ccccc2CC12CCCCN2Cc1cnc2ccccc2c1 (stereo unspecified) | . | / | ? | /
O=C(NCc1ccccc1)c1ccccc1OC1CN(Cc2cccnc2Cl)C1 | ? | / | 45µM | /
SMILES | 3T3 cytotox | NPR1 antag | HEK293 tox | Luciferase inh
O=C(NC1CCN(c2cc(-c3ccc(F)cc3)[nH]n2)CC1)c1c[nH]c2ccccc12 | 32µM | . | ? | .
CCOC(=O)[C@@H]1[C@@H](OC)C(=O)N(C)C12CCN([S+](=O)([O-])c1ccc(C(C)=O)cc1)CC2 | ? | / | . | /
CC(C)c1ccc(-n2cc(CN3CCCC4(C3)CN(C)C(=O)O4)cn2)cc1 (stereo unspecified) | ? | . | ? | ?
COc1ccc(-c2cc(N3CCN(C(=O)c4ccc(C)cc4C)CC3)n[nH]2)cc1 | ? | ? | 40µM | .
O=C(NC1CCCN(c2cc(-c3ccc(F)cc3)[nH]n2)C1)c1cccs1 (stereo unspecified) | ? | . | ? | ?
O=C(O)CCn1ncc2cc(OC3CCN(C(=O)Oc4ccccc4)CC3)ccc21 | ? | . | . | .
COc1ccc(-c2ccc(C(=O)N3CCC(NC(=O)NC4CCCC4)CC3)cc2)nn1 | . | / | ? | /
O=C(C1CCCN1C(=O)c1ccccc1F)N1CCC(c2ccccc2)CC1 (stereo unspecified) | ? | / | . | /
c1csc(CN2CC[C@H](c3nc4ccccc4[nH]3)C2)c1 | 100µM | . | ? | ?
c1coc(-c2nnc([C@H]3CCN(Cc4cccs4)C3)o2)c1 | . | . | . | 71µM
COc1ccc(Nc2ccnc(N3CCN(C(=O)c4cccc(Cl)c4)CC3)n2)cc1 | 28µM | / | 28µM | /
Cc1ccc(-c2cccc(CN3CCCC3C(=O)NC3CC3)c2)cc1Cl (stereo unspecified) | 35.5µM | / | 31.6µM | /
